Source: PubChem BioAssay (NCATS)
Records with an inconclusive call do not appear. Unmarked numbers belong to inactive results. The source made the active and inactive calls. Calls follow the shape of the dose curve; as a rule, active = well fitted curve in the direction sought with a large enough effect in the repeat runs; inconclusive = weak or mixed curves; inactive = no such curve, though single readings can be large; an effect the other way counts as inactive or inconclusive.

What follows are compounds tested against Cytochrome P450 2D6 (Homo sapiens) (UniProt P10635) (assay: Cytochrome P450 family 2 subfamily D member 6 (CYP2D6) small molecule antagonists: luciferase biochemical (cell-free) qHTS assay (AID 1645840)). Settings: P450-Glo CYP2D6 enzyme, luciferin luminescence, 1 h; series mostly up to 57.4 µM; activity change, negative = inhibition: at the top concentration.
Cytochrome P450 2D6 (Homo sapiens), sequence (P10635 whole entry, looked up): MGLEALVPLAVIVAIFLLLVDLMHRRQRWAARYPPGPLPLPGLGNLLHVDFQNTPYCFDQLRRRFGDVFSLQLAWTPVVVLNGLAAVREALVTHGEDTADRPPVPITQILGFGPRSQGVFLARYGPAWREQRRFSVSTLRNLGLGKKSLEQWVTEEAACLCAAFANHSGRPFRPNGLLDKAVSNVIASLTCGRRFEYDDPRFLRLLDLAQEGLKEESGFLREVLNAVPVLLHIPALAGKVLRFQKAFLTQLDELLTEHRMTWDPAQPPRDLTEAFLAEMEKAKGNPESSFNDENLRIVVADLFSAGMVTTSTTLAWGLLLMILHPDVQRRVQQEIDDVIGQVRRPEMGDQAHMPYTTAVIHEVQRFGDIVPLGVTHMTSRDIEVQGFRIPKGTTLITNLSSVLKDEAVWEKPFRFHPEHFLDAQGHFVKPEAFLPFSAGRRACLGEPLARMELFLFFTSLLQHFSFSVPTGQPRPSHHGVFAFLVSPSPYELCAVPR
Outline: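 P450-Glo CYP2D6 system: proluciferin substrate converted by enzyme to luciferin, read by luminescence proportional to activity. Enzyme-substrate mix with compound 10 min at room temperature, then NADPH regeneration 1 h before detection reagent.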
% is scaled to controls: 0 for no effect and ±100 for the full control effect.
Also: nearly all actives have a fitted effect of over 55% in size.

In order of falling “activity change, negative = inhibition” value:
1. O=C1CCC(=O)N1CO  8.93%
2. CCC(Cc1c(I)cc(I)c(O)c1I)C(=O)O (stereo unspecified)  7.23%
3. C[C@H]1O[C@@H](O[C@H]2[C@@H](O)C[C@H](O[C@H]3[C@@H](O)C[C@H](O[C@H]4CC[C@@]5(C)[C@H](CC[C@@H]6[C@@H]5C[C@@H](O)[C@]5(C)[C@@H](C7=CC(=O)OC7)CC[C@]65O)C4)O[C@@H]3C)O[C@@H]2C)C[C@H](O)[C@@H]1O  7.08%
4. CC[C@H]1OC(=O)[C@H](C)[C@@H](O[C@H]2C[C@@](C)(OC)[C@@H](O)[C@H](C)O2)[C@H](C)[C@@H](O[C@@H]2O[C@H](C)C[C@H](N(C)C)[C@H]2O)[C@](C)(O)C[C@@H](C)CN(C)[C@H](C)[C@@H](O)[C@]1(C)O  6.42%
5. C[C@]12CC[C@@H]3c4ccc(OC(=O)c5ccccc5)cc4CC[C@H]3[C@@H]1CC[C@@H]2O  4.79%
6. C=C1[C@H](CO)[C@@H](O)C[C@@H]1n1cnc2c(=O)[nH]c(N)nc21  4.48%
7. C=C1CC[C@H](O)CC1=C/C=C1\CCC[C@]2(C)[C@@H]([C@H](C)/C=C/[C@H](C)C(C)C)CC[C@@H]12  2.58%
8. CCCCC(=O)O[C@H]1CC[C@H]2[C@@H]3CCc4cc(O)ccc4[C@H]3CC[C@]12C  2.12%
9. CC(=O)NCCCS(=O)(=O)O  1.48%
10. CCCC(=O)O  0.548%
11. CC(C)(C)c1ccc(CN2CCN(C(c3ccccc3)c3ccc(Cl)cc3)CC2)cc1 (stereo unspecified)  -19.9%
12. O=S(=O)(O)CCCS(=O)(=O)O  -23.2%

These compounds were tested against Cytochrome P450 2C9 (Homo sapiens) (UniProt P11712) (assay: Cytochrome P450 family 2 subfamily C member 9 (CYP2C9) small molecule antagonists: luciferase biochemical (cell-free) qHTS assay (AID 1645842; also: potency is read from the fitted curve at half-maximal effect)). Settings: P450-Glo CYP2C9 enzyme assay, luciferin luminescence; series mostly up to 57.4 µM; activity change, negative = inhibition: at the top concentration.
Cytochrome P450 2C9 (Homo sapiens), sequence (P11712 whole entry, looked up): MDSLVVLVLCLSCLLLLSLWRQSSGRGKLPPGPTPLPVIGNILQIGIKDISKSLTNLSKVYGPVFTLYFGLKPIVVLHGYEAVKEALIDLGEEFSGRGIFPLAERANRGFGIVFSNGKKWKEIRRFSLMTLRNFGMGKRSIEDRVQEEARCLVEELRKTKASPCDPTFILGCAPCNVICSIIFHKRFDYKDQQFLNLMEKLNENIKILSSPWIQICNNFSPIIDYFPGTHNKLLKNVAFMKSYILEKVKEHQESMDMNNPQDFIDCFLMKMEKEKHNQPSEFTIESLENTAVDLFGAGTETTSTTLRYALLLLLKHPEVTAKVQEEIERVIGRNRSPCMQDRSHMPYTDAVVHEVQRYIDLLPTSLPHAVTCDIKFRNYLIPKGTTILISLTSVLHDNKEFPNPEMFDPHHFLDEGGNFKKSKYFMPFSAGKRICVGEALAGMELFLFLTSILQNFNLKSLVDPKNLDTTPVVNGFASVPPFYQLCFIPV
Outline: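 P450-Glo CYP2C9 system: proluciferin substrate with enzyme in mix containing 0.4% BSA, 10 min at room temperature, then NADPH regeneration solution added and incubated 1 h at 37C. Detection reagent stopped reaction; luminescence read after 20 min as RLU.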

In the case of CC(C)=CCC/C(C)=C/CC/C(C)=C/CC/C(C)=C/CC1=C(C)C(=O)c2ccccc2C1=O, the Potency is reported as 8.49 µM (active).
In the case of Cc1cc(-c2ccc(N=Nc3c(S(=O)(=O)O)cc4cc(S(=O)(=O)O)cc(N)c4c3O)c(C)c2)ccc1N=Nc1c(S(=O)(=O)O)cc2cc(S(=O)(=O)O)cc(N)c2c1O, the Potency is reported as 15.1 µM (active).
For CCOC(=O)[C@@H](N)CS, the Potency was 10.7 µM (active).
With CCCCC(=O)O[C@H]1CC[C@H]2[C@@H]3CCc4cc(O)ccc4[C@H]3CC[C@]12C the Potency was 19 µM (active).
In the case of Cn1c(O)c(N=NC(N)=S)c2ccccc21, the Potency is reported as 9.52 µM (active).
CCC(Cc1c(I)cc(I)c(O)c1I)C(=O)O (stereo unspecified) was tested, and the Potency was 10.7 µM (active).
O=C(O)c1cc(N=Nc2ccc(O)c(C(=O)O)c2)ccc1O was tested, and the Potency was 10.7 µM (active).
For Cc1c(C)c2c(c(C)c1OC(=O)CCC(=O)O)CC[C@@](C)(CCC[C@H](C)CCC[C@H](C)CCCC(C)C)O2, the Potency was 21.3 µM (active).
C=C1CC[C@H](O)CC1=C/C=C1\CCC[C@]2(C)[C@@H]([C@H](C)/C=C/[C@H](C)C(C)C)CC[C@@H]12 was tested, and the Potency was 16.9 µM (active).

In order of rising “activity change, negative = inhibition” value:
1. C=C1[C@H](CO)[C@@H](O)C[C@@H]1n1cnc2c(=O)[nH]c(N)nc21  -22.2%
2. CC[C@H]1OC(=O)[C@H](C)[C@@H](O[C@H]2C[C@@](C)(OC)[C@@H](O)[C@H](C)O2)[C@H](C)[C@@H](O[C@@H]2O[C@H](C)C[C@H](N(C)C)[C@H]2O)[C@](C)(O)C[C@@H](C)CN(C)[C@H](C)[C@@H](O)[C@]1(C)O  -19.2%
3. CC(C)(C)c1ccc(CN2CCN(C(c3ccccc3)c3ccc(Cl)cc3)CC2)cc1 (stereo unspecified)  -3.4%
4. C[C@H](NCCc1ccc(O)cc1)[C@H](O)c1ccc(O)cc1  -1.04%
5. COC(=O)C(CN)c1c[nH]c2ccc(OC)cc12 (stereo unspecified)  -0.364%
6. CCCC(=O)O  0.814%
7. O=C1CCC(=O)N1CO  2.27%
8. C[C@H]1O[C@@H](O[C@H]2[C@@H](O)C[C@H](O[C@H]3[C@@H](O)C[C@H](O[C@H]4CC[C@@]5(C)[C@H](CC[C@@H]6[C@@H]5C[C@@H](O)[C@]5(C)[C@@H](C7=CC(=O)OC7)CC[C@]65O)C4)O[C@@H]3C)O[C@@H]2C)C[C@H](O)[C@@H]1O  4.2%
9. CC(=O)NCCCS(=O)(=O)O  7.02%
10. O=S(=O)(O)CCCS(=O)(=O)O  9.65%
